KDM5B inh – Primary screen for KDM5B Histone Demethylases FDH-coupled qHTS | Potency, µM (series often up to 57.7 µM), hits mostly inhibitors | KDM5B demethylase, FDH-coupled NADH fluorescence (FDH is formaldehyde dehydrogenase) | Lysine-specific demethylase 5B (Homo sapiens), Q9UGL1 | 220,000 tested, 2.6% active; active = well fitted inhibition curve with a large enough effect; also: nearly all actives have a fitted effect of over 70% in size
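qHTS format, multiple compound concentrations. Buffer 50 mM HEPES pH 7.5/0.01% Tween-20; 200 nM KDM5BΔAP final; 10 min compound preincubation; substrate-mix levels 12.5 µM peptide, 25 µM α-KG, 0.25 mM NAD⁺; 30 min RT; ΔRFU.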
Each line names hits and unclear results; the compound was inactive in the other large screens. This is one part of a sample in which hits are shown more often than they occur.

COc1ccc(-c2ccccc2NC(=O)C2CCCN(Cc3cccnc3)C2)cc1 (centres undefined)	none
O=C(NCCCc1ccccc1)c1cc2n(n1)CC(c1ccc3c(c1)OCO3)OC2 (centres undefined)	none
CCN1C(=O)CCc2cc(NC(=O)CC(C)C)ccc21	none
O=[N+]([O-])c1ccc(N/N=C/c2cccs2)c(S(=O)(=O)Nc2ccccc2Cl)c1	none
CC(C)CCNC(=O)C1(C)Cn2nc(C(=O)NCCN3CCCCCC3)cc2C(=O)N1C (centres undefined)	none
O=S(=O)(Nc1nc2ccccc2nc1NCc1ccccc1)c1cccc2nsnc12	none
COc1ccc(-c2cc(C(=O)NCc3cccs3)no2)cc1	none
Cc1noc(-c2cccn3c(CNC(=O)c4cccc(Cl)c4)nnc23)n1	KDM5B inh 14µM
CCCN(CC1CCOC1)S(=O)(=O)c1ccccc1Br (centres undefined)	none
CC(=O)N1CCC(N2C[C@H](O)C[C@H]2c2nc(-c3cnccn3)no2)CC1	none
O=C(O)CCn1ncc2cc(OCC3CCN(c4ncc(F)cn4)CC3)ccc21	KDM5B inh 35µM
O=C(c1ccccc1F)N1CCC2(CCCCO2)CC1	none
O=C1CC(c2noc(-c3ccc(-c4ccccc4)cc3)n2)CN1c1ccc(F)cc1 (centres undefined)	KDM5B inh 32µM
CCC(=O)Nc1ccc2nc(SCCOc3ccccc3)sc2c1	none
Cc1ccc(CNC(=O)CCc2ccccc2)cn1	none
CCC(C)NC(=O)Cn1ccn2nc3c(c2c1=O)CCCC3 (centres undefined)	none
CC(C)CC(=O)N1CCC(c2nc(C3CCOCC3)no2)CC1	none
COCc1noc(CCNc2cc(C)nc(-c3ccccc3O)n2)n1	KDM5B inh 22µM
O=C(c1ccc(F)cc1Cl)N1CCC(n2cc(-c3nc(-c4ccccc4)no3)nn2)CC1	none
COc1ccc(NC(=O)N[C@H]2CO[C@H]3[C@@H]2OC[C@@H]3n2nnnc2Oc2ccccc2)cc1	none
O=C(NCc1ccccc1)C1CCCN(c2cnc3ccccc3n2)C1 (centres undefined)	none
CCCc1noc(-c2cccn3c(CNC(=O)c4ccccc4OCC)nnc23)n1	none
Cc1cn2nnc(C(=O)N3CCC(C(=O)Nc4ccc(C(C)C)cc4)CC3)c2c(=O)[nH]1	none
O=C(NCCN1CCOCC1)c1ccc2nc(-c3ccccc3)cn2c1	KDM5B inh 28.2µM
CN(C)C(=O)C1CN(C(=O)c2cccc(Cl)c2)CC12CCOCC2 (centres undefined)	none
CC(=O)c1ccc(S(=O)(=O)N2CCN(CC#N)CC2)cc1	none
COc1ccc(C(C)NC(=O)CN2C(=O)NC3(CCC(C)CC3)C2=O)cc1 (centres undefined)	none
CNCCN1C(=O)CC[C@H]2CN(c3nc4cc(C)ccc4o3)CC[C@H]21	none
CNC(=O)c1ccc(CNC(=O)Cn2nc(C)n(Cc3ccccc3)c2=O)o1	none
Cc1noc(C)c1[S+](=O)([O-])N1CCn2ncc(C(=O)NCc3ccc(Cl)nc3)c2C1	none
Cc1ccc(CN2CCC3(CC2)CN[S+](=O)([O-])c2ccccc2N3)cc1	none
CC(=O)c1ccc(NC(=O)c2cc3ncccn3n2)cc1	none
COC(=O)c1cc2oc3ccccc3c2n1Cc1nc(-c2ccccc2C)oc1C	none
CCCCN(C)CCNC(=O)c1nn(-c2ccc(OC)c(Cl)c2)c(=O)c2c1c1ccccc1n2C	none
O=C(c1cccnc1)N1C[C@@H]2OCC(=O)N(CC3CCCCC3)[C@@H]2C1	none
NC1=NC(=O)C(Cc2ccc(OC(F)(F)F)cc2)S1 (centres undefined)	none
CC(C)(Oc1nn(CCOc2ccccc2)c2ccccc12)C(=O)NCc1ccncc1	none
O=C(c1cccc(C(F)(F)F)c1)N1CCCC(C(=O)N2CCCCCC2)C1 (centres undefined)	none
CC(Oc1ccccc1)C(=O)OCC(=O)NC(=O)NC1CCCCC1 (centres undefined)	none
CCN(CCOC)Cc1cn(C)nc1-c1ccc(C2CCCCC2)cc1	none
Cc1noc(NS(=O)(=O)c2ccc(NC(=O)C(C)(C)C)cc2)c1C	none
CC(C)CNC(=O)C(NC(=O)c1ccccc1)C1CCN(C(=O)c2ccc(F)cc2)CC1 (centres undefined)	none
CC(=O)Nc1ccccc1NC(=O)CN1CCCC(C(N)=O)C1 (centres undefined)	none
CN(C)[S+](=O)([O-])c1ccc2c(c1)OCCN(Cc1ccccc1F)C2	none
COc1ccc(C(=O)N2CCC(c3nc(C4CCOCC4)no3)CC2)cn1	none
Cc1ccccc1NC(=O)N1CCC(CCNC(=O)C2CC2)CC1	none
CCn1c(CC(=O)Nc2cccc(OC)c2)nnc1SCC(=O)Nc1cccc(F)c1	none
CCCCN(C)c1ccc(/C=N/NC(=S)Nc2ccc(CC)cc2)cc1	none
Cc1cn2nc(C(=O)NCc3cc(F)cc(F)c3)cc2c(N(C)Cc2ccccc2)n1	KDM5B inh 20µM
CCCN1C(=O)CC[C@H]2CN(C(=O)CCOc3ccccc3C)CC[C@H]21	none
CCCN(C)c1nccnc1OC1CCN(C(=O)c2ccc(OC)nc2OC)C1 (centres undefined)	none
CC(C)Oc1ccc(CNC(=O)C2CCCN(c3cnn(C)c(=O)c3)C2)cc1 (centres undefined)	none
COCCNC(=O)c1ccc2c(c1)N(Cc1cc(C)ccc1C)C(=O)c1ccccc1S2=O (centres undefined)	none
COc1nccnc1NC1CCN(C(=O)Cc2c(C)noc2C)CC1	KDM5B inh 31.6µM
O=C(Nc1cccc(F)c1)Nc1ccc2n(c1=O)C[C@H]1C[C@@H]2CN(C(=O)c2ccc(F)cc2)C1	KDM5B inh 28µM
CC(C)c1nc2nccc(-c3cccs3)n2n1	KDM5B inh 25µM
CCOc1cccc(C(=O)Oc2ccccc2)c1	none
O=C(NCc1cccs1)C1(c2cccc(C(F)(F)F)c2)CCOCC1	none
COc1ccc(CNC(=O)Cc2nn(C)c(=O)c3ccccc23)cc1OC	none
COCCn1c(SCC(=O)c2cccc(Cl)c2)nc2cc(C(=O)NCC(C)C)ccc2c1=O	none
CCCc1noc(-c2cccn3c(CNC(=O)c4cc(C)ccc4C)nnc23)n1	KDM5B inh 28µM
COCCNc1ncc(-c2ccc(O)c(OC)c2)c2c1OCC2	KDM5B inh 35µM
CCCCNC(=O)c1cc2cccc(OC)c2oc1=O	none
COc1ccc(S(=O)(=O)c2cc3cc(OC)ccc3oc2=O)cc1	none
COc1ccc(C(=O)N2CCN(C(=O)c3nnn4c3COC(c3ccc(Cl)cc3)C4)CC2)cc1F (centres undefined)	none
O=C(NCCN1CCC(Cc2ccccc2)CC1)C1(CCO)CC12CCOCC2 (centres undefined)	none
COc1ccc(CCN2Cc3cc(NC(=O)Cc4cccs4)ccc3OCC2=O)cc1	none
Cc1noc(-c2cccn3c(CNC(=O)Cc4c[nH]c5ccccc45)nnc23)n1	none
CC(C)C(=O)N1CCN(C(=O)CCc2c[nH]c3ccccc23)CC1	none
COc1ccc(CC(=O)N2CCC(n3nccc3NC(=O)C3CC3)CC2)cc1	none
C[S+](=O)([O-])c1ccc(-c2nccc3c(=O)cc(-c4ccncc4)oc23)cc1	KDM5B inh 31.6µM
COc1ccc(NC(=O)N2CCn3nnc(CCC(=O)N4CCOCC4)c3C2)cc1	none
O=c1n(-c2ccc(Cl)cc2)nc2n1CCN(Cc1ccccc1)C2	none
CN1CCCCCCN(C(=O)CCc2ccccc2)[C@H]2CCC[C@H]2C1=O	none
Cc1ccc(CCNC(=O)CCc2nc(CS(=O)(=O)c3ccc(F)cc3)no2)cc1	none
CC(=O)c1ccc(C(=O)N2CC=C(c3ccccc3)CC2)s1	none
Fc1ccc(N2CCN(c3cnc4ccccc4n3)CC2)cc1	none
CCN1CCN(C(=O)c2ccc3[nH]c(C)c(C)c3c2)CC1	none

Screening data: PubChem, National Center for Advancing Translational Sciences (NCATS)
